Source: PubChem BioAssay (NCATS)
Inconclusive results are not listed. Active and inactive are the calls of the source. Unless noted, the call rests on the fitted dose curve; in most records, active means well fitted curve in the direction sought with a large enough effect; inconclusive means small, poorly fitted or top-dose-only effect, or another doubt; inactive means no such curve, though single readings can be large; an effect the other way counts as inactive or inconclusive.

Legend:
[1] = target: Tumor susceptibility gene 101 protein (Homo sapiens) (UniProt Q99816); assay: qHTS Assay for Iinhibitors of HIV-1 Budding by Blocking the Interaction of PTAP/TSG101: Hit Validation (AID 651600); further: nearly all actives have a fitted effect of over 70% in size; further: potency means the concentration at half of the fitted maximal effect
Summary of the method: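 Displacement of a FITC-labeled PTAP-motif peptide (50 nM) from the Tsg101 binding domain (10 uM) was monitored by fluorescence polarization after a 20 min room-temperature incubation.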

[2] = target: Rap guanine nucleotide exchange factor 3 (Homo sapiens) (UniProt O95398); assay: Confirmatory qHTS for antagonist of cAMP-regulated guanine nucleotide exchange factor 3 (EPAC1) (AID 1645880); details: EPAC1 Rap1B-BODIPY-GDP exchange, fluorescence; activity, negative = inhibition: at 115 µM (top of the series); further: nearly all actives have a fitted effect of over 55% in size; further: potency means the concentration at half of the fitted maximal effect;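 on activity, negative = inhibition: plate controls were DMSO only for no effect and full effect of the ATA control for full effect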
Summary of the method: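 Released BODIPY-GDP fluoresces less than Rap1-bound BODIPY-GDP; the signal is followed at 480/540 nm at 5-min intervals over 30 min, after 5 min at room temperature. Reactions contain 100 nM EPAC1, 250 nM RAP1B-BODIPY-GDP and 50 uM GDP; results are normalized to ATA and DMSO.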

[3] = target: Rap guanine nucleotide exchange factor 3 (Homo sapiens) (UniProt O95398); assay: Confirmatory qHTS for agonist of cAMP-regulated guanine nucleotide exchange factor 3 (EPAC1) (AID 1645881); further: nearly all actives have a fitted effect of over 75% in size; further: potency means the concentration at half of the fitted maximal effect;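 on activation: EPAC1 catalysed release of BODIPY-GDP from Rap1B seen as fluorescence loss; 100% = effect of cAMP agonist control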
[4] = target: Rap guanine nucleotide exchange factor 4 (Homo sapiens) (UniProt Q8WZA2); assay: Confirmatory qHTS for agonist of cAMP-regulated guanine nucleotide exchange factor 4 (EPAC2) (AID 1645884);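 further: nucleotide exchange releases bodipy-GDP from Rap1 and this lowers its fluorescence; nearly all actives have a fitted effect of over 65% in size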; further: potency means the concentration at half of the fitted maximal effect; on activation: on the % scale 0 is the no-effect control and ±100 the full control effect
[5] = target: Rap guanine nucleotide exchange factor 4 (Homo sapiens) (UniProt Q8WZA2); assay: Confirmatory qHTS for antagonist of cAMP-regulated guanine nucleotide exchange factor 4 (EPAC2) (AID 1645885); further: nearly all actives have a fitted effect of over 25% in size; further: potency means the concentration at half of the fitted maximal effect
[6] = target: Rap guanine nucleotide exchange factor 3 (Homo sapiens) (UniProt O95398); assay: Counterscreen qHTS for antagonist of cAMP-regulated guanine nucleotide exchange factor 3 (EPAC1) (AID 1645888); further: % of control where 0% means no effect
Summary of the method: (§1)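 Rap1B-BODIPY-GDP 250 nM + GDP 50 uM; cpds 7-pt, final 9.74 nM–152 uM (activator mode) or from 7.32 nM upwards (inhibitor mode); RT; FI 480/540 nm at 5 and 30 min, then ± cAMP, reread.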

[7] = target: Rap guanine nucleotide exchange factor 3 (Homo sapiens) (UniProt O95398); assay: Counterscreen qHTS for agonist of cAMP-regulated guanine nucleotide exchange factor 3 (EPAC1) (AID 1645889); further: nearly all actives have a fitted effect of over 40% in size; further: potency means the concentration at half of the fitted maximal effect; on activation: % of control where 0% means no effect
Summary of the method: as §1

[8] = AP1 Signaling Pathway (AID 357; active means well fitted curve in either direction with a large enough effect, not every such curve was filed as active;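 further: ME-180 reporter cells stimulated with EGF at its EC50 level; on the % scale 0 is the no-effect control and ±100 the full control effect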); details: ME-180 AP-1-bla reporter, EGF-induced, beta-lactamase ratio, 5 h; at 7.69 µM (top of the series) unless noted
Summary of the method: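 Beta-lactamase reporter under AP-1 response element, ME-180 background. Stimulus: EC50 EGF. Compound exposure 5 h, 37 °C. Detection: CCF4, 2.5 h RT, 460/530 nm. Values: AC50 from titration.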

[9] = NFAT Signaling Pathway (AID 444; active means well fitted curve in either direction with a large enough effect, not every such curve was filed as active;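 further: carbachol stimulus at about its EC50 of 1 µM final; on the % scale 0 is the no-effect control and ±100 the full control effect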); details: Jurkat NFAT-bla M1, carbachol, beta-lactamase ratio, 5 h; at 7.69 µM (top of the series) unless noted
Summary of the method: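 Read-out: CCF4 FRET ratio (460 nm/530 nm) after 1 h RT dye loading, used for %activity and AC50 from titration series. Cells: Jurkat NFAT-β-lactamase/M1 line, treated with compound plus 1 uM carbachol for 5 h, 37 °C.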

[10] = Stat Signaling Pathway (AID 446; active means well fitted curve in either direction with a large enough effect, not every such curve was filed as active;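 further: ME-180 cervical cancer cells given 40 pM IL-6 alongside compound; SIE-controlled beta-lactamase reporter measured as 460/530 nm FRET emission ratio; on the % scale 0 is the no-effect control and ±100 the full control effect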)
Summary of the method: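 Overnight-plated ME-180 cells bearing a STAT Inducible Element beta-lactamase reporter; 5 h co-exposure to compound and 40 pM IL-6; values normalized to 300 pM IL-6 and 125 nM JAK inhibitor controls.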

[11] = target: Glucocorticoid receptor (Homo sapiens) (UniProt P04150); assay: GR-GFP Redistribution (AID 450;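 active means compounds whose dose series gives a full or clear partial fitted curve of increased nuclear translocation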; further: potency means the concentration at half of the fitted maximal effect); details: U2OS GR-GFP nuclear translocation, laser cytometry, 2 h
[12] = qHTS Assay for Identification of Small Molecule Agonists for Hypoxia Response Element Signaling Pathway (AID 914; active means well fitted activation curve with a large enough effect in the signal ratio, with a control signal flat, not every such curve was filed as active; the % refers to the signal ratio; further: % of control where 0% means no effect); details: ME-180 (cervical carcinoma) HRE-bla reporter, beta-lactamase ratio, CoCl2, 17 h; activation: stronger effect = higher value
Summary of the method: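 Positive modulation of EC50 CoCl2-induced hypoxia response element signaling is measured in ME-180 cells with a beta-lactamase reporter. Compounds are titrated, incubation runs 17 hours, and %Activity derives from the blue/green ratio.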

[13] = target: Catechol O-methyltransferase (Homo sapiens) (UniProt P21964); assay: Confirmatory Screen for Target Class Profiling of Small Molecule Inhibitors of Methyltransferases (AID 1745852; calls by dose curve; further: potency means the concentration at half of the fitted maximal effect); details: MTase-Glo luminescence, SAH detection, recombinant enzyme; measured here: COMT max response; stronger effect = lower value
[14] = target: Guanidinoacetate N-methyltransferase (Homo sapiens) (UniProt Q14353); assay: as above; details: activity change, negative = inhibition: at 57.3 µM (top of the series) unless noted
[15] = target: Nicotinamide N-methyltransferase (Homo sapiens) (UniProt P40261); assay: as above; details: MTase-Glo luminescence, SAH detection, recombinant enzyme; measured here: NNMT max response; stronger effect = lower value
[16] = target: Phenylethanolamine N-methyltransferase (Homo sapiens) (UniProt P11086); assay: as above; details: MTase-Glo luminescence, SAH detection, recombinant enzyme; measured here: PNMT max response; stronger effect = lower value
Phenylethanolamine N-methyltransferase (Homo sapiens), sequence (P11086 whole entry, looked up): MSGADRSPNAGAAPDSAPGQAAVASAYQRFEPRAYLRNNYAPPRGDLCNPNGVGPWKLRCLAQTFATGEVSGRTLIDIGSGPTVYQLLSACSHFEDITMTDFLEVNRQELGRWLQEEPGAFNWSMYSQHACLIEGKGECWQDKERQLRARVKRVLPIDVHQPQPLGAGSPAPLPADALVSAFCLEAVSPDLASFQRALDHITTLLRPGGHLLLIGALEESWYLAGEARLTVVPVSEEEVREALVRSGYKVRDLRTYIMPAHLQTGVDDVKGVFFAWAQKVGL

Rap guanine nucleotide exchange factor 3 (Homo sapiens), sequence (O95398 whole entry, looked up): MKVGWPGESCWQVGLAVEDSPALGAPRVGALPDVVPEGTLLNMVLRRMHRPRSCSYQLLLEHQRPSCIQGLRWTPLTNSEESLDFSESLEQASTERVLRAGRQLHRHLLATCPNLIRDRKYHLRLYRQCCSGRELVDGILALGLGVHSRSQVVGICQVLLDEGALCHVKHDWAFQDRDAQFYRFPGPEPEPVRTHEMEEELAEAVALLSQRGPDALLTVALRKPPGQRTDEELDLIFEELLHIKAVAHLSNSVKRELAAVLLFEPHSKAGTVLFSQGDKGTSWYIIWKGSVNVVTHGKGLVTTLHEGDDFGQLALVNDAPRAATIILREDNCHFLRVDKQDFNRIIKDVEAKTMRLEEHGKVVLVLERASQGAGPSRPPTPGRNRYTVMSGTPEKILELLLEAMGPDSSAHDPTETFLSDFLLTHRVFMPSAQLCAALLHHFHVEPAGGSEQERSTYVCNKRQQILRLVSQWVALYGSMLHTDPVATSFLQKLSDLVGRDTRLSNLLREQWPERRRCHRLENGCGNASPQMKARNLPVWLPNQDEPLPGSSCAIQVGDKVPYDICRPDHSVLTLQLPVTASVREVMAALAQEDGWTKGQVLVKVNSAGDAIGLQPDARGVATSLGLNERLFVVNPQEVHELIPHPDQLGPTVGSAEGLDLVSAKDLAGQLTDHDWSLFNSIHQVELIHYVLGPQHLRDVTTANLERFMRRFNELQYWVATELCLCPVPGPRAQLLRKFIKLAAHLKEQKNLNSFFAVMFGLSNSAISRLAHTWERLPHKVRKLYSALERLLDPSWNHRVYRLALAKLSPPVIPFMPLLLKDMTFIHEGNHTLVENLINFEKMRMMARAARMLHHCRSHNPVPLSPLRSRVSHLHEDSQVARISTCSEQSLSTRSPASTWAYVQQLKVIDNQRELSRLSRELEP
Rap guanine nucleotide exchange factor 4 (Homo sapiens), sequence (Q8WZA2 whole entry, looked up): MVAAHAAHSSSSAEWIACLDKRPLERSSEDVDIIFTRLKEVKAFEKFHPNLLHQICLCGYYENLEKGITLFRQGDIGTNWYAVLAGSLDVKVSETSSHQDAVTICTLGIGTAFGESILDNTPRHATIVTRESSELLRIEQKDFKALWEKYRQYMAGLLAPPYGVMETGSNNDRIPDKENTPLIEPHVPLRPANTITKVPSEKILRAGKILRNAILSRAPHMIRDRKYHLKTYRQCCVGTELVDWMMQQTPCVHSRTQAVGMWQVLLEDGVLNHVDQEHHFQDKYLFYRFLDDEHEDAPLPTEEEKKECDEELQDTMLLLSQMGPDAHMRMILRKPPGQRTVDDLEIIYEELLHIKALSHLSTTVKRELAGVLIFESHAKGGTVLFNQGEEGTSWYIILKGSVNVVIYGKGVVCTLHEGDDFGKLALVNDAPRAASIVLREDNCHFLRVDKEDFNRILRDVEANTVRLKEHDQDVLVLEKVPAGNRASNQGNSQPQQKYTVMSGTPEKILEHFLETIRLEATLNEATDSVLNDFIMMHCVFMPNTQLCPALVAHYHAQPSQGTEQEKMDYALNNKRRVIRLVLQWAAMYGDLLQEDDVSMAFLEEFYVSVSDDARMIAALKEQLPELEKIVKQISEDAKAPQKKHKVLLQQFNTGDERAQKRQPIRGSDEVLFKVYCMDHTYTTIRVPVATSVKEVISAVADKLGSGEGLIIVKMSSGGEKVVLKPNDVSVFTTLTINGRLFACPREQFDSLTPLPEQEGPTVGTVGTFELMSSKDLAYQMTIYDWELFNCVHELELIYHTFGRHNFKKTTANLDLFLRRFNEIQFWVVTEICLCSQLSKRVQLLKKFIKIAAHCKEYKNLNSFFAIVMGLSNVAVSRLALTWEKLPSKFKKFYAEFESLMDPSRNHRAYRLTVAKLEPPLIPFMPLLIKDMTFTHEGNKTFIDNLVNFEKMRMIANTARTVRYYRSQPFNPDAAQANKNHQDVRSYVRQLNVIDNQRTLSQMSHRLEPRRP
Tumor susceptibility gene 101 protein (Homo sapiens), sequence (Q99816 whole entry, looked up, the tested form may be a part): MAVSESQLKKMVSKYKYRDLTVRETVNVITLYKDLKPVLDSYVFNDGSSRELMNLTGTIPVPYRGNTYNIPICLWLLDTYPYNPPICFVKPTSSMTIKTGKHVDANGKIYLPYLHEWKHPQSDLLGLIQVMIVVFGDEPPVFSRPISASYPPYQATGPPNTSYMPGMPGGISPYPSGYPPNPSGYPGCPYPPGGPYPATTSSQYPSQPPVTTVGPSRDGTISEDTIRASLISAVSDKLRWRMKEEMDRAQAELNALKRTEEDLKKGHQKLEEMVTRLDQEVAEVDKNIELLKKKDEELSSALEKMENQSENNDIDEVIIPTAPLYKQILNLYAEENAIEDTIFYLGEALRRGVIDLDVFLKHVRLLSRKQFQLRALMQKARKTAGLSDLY
Nicotinamide N-methyltransferase (Homo sapiens), sequence (P40261 whole entry, looked up): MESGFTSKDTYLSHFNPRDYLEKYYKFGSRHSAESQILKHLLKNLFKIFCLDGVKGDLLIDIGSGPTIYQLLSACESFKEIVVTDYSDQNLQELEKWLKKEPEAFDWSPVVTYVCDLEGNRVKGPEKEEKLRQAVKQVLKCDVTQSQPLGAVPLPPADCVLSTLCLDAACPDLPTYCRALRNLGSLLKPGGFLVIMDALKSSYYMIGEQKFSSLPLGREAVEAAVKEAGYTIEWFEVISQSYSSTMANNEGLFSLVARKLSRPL
Glucocorticoid receptor (Homo sapiens), sequence (P04150 whole entry, looked up): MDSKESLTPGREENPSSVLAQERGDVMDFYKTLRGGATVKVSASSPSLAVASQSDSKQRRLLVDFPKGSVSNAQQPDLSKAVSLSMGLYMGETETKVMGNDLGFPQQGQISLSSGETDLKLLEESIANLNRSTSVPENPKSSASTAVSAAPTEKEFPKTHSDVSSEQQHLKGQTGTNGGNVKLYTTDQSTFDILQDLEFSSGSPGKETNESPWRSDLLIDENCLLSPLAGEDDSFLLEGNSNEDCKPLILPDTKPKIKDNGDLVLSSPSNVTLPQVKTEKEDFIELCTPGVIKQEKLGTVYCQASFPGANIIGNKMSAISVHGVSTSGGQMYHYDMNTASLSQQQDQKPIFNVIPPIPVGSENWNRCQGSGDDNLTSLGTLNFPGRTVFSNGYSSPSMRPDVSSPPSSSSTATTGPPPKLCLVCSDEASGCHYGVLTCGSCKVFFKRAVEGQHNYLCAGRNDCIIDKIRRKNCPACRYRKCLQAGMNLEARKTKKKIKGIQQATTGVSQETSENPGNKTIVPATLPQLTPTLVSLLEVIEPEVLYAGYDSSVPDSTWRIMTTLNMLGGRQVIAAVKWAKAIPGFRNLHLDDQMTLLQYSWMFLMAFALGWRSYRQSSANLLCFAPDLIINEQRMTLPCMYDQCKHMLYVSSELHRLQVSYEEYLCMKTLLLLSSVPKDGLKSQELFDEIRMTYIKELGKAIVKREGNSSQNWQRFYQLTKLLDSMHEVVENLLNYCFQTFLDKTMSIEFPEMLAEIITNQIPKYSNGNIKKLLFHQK
Catechol O-methyltransferase (Homo sapiens), sequence (P21964 whole entry, looked up): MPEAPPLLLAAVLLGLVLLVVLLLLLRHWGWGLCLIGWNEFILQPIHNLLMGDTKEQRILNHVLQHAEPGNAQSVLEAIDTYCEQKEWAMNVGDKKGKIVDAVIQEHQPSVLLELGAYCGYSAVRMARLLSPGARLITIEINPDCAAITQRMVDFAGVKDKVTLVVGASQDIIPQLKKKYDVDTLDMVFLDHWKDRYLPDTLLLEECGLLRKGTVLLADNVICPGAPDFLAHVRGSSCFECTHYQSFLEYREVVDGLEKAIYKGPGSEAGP

N#CC(C(=O)OC1CCCCC1)c1nc2ccccc2nc1N1CCOCC1 (stereo not given)
active: Potency [1] 10.3 µM
inactive: Potency [2] | Potency [3] | activation [4] -10.2% [at 17.1 µM, percent relative to cAMP agonist control] | Potency [5] | activity change, negative = inhibition [6] -21.8% [at 30.8 µM] | activation [7] -0.592% [at 30.8 µM]

O=[N+]([O-])c1ccc(Sc2cccc[n+]2[O-])c2nonc12
inactive: Potency [3] | activation [4] 3.05% [at 17.1 µM, percent relative to cAMP agonist control] | Potency [5] | activity change, negative = inhibition [6] -8.92% [at 30.8 µM] | activation [7] 9.42% [at 30.8 µM]
active: Potency [1] 18.3 µM | Potency [2] 31.6 µM

c1ccc(-c2cn3nc(-c4ccccc4)c(-c4ccccc4)nc3n2)cc1
inactive: Potency [1] | Potency [2] | Potency [3] | activation [4] 8.73% [at 17.1 µM, percent relative to cAMP agonist control] | Potency [5] | activity change, negative = inhibition [6] 14.3% [at 30.8 µM] | activation [7] 16.7% [at 30.8 µM]

CC(NC(=O)Nc1ccc(O)cc1)(C(F)(F)F)C(F)(F)F
inactive: activity change, negative = inhibition [8] 5.47% [at 17.2 µM] | activity change, negative = inhibition [9] 11.8% [at 17.2 µM] | outcome [10] | Potency [11] > 20.6 µM | activation [12] 8.6% | Potency [2] | Potency [3] | activation [4] -12.7% [at 17.1 µM, percent relative to cAMP agonist control] | Potency [5] | activity change, negative = inhibition [6] -9.73% [at 30.8 µM] | activation [7] 3.78% [at 30.8 µM]

O=C1c2cccc3c(O)ccc(c23)C(=O)N1c1ccc(Cl)cc1
active: Potency [1] 4.11 µM | Potency [3] 112 µM | Potency [4] 112 µM | Potency [5] 84.9 µM | Potency [7] 39.8 µM
inactive: Potency [2] | Potency [6]

COC(=O)c1cc(Br)c(=O)n(Cc2ccc3c(c2)OCO3)c1
inactive: activity change, negative = inhibition [8] -2.94% [at 17.2 µM] | activity change, negative = inhibition [9] 2.18% [at 17.2 µM] | outcome [10] | Potency [2] | Potency [3] | activation [4] -3.61% [at 17.1 µM, percent relative to cAMP agonist control] | Potency [5] | activity change, negative = inhibition [6] 5.45% [at 30.8 µM] | activation [7] 2.16% [at 30.8 µM]

CCCc1cc2c(-c3ccccc3)cc(=O)oc2cc1OCc1ccc(C(=O)O)o1
inactive: Potency [3] | Potency [4] | Potency [5] | Potency [6] | Potency [7]
-42%: activity [16]
-44.4%: activity [13]
active: Potency [2] 75.7 µM | Potency [14] 24.1 µM
-57.8%: activity [15]

Cc1cc(=O)oc2ccc(OC(=O)CN3C(=O)c4cccc([N+](=O)[O-])c4C3=O)cc12
inactive: Potency [1] | Potency [2] | Potency [3] | Potency [4] | Potency [5] | Potency [6] | Potency [7]
